Assay outcomes: PubChem BioAssay, several laboratories
This is a sample that favours compounds with a hit; in the whole collection about 1.3% have one here.
MIN6 prolif = MIN6 beta-cell proliferation induction. proliferation, % at 10 µM. MIN6 cells proliferation, ATPlite luminescence, 48 h; cells starved in 0.2% serum; 100% = growth in 10% serum. 0.29% of 330,000 active. AID 2380;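 active = compounds whose signal lies at least 3.5 SD above the mean of all wells on their plate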;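 also: 0% = DMSO-treated cells in low-serum medium and 100% = 10% serum control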
RAD54 inh = RAD54 (human) branch migration inhibition; Q92698; RAD54 Holliday junction branch migration, FAM/BHQ fluorescence; inhibition, % at 10.4 µM; 0.14% of 360,000 active;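 active = mean normalized replicate activity at least 40 and at least half of replicates scoring 40 or more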;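 also: 0% = median of neutral control wells and 100% = median of positive control wells; inhibitors cause a drop in the FAM fluorescence signal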
DNA FID counter = counter-screen for HCV NS3 helicase inhibitors: DNA intercalator displacement; 0.17% of 290,000 active; DNA fluorescent intercalator displacement, fluorescence; inhibition, % at 7.9 µM; in the data active = inhibition above about 37%;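 also: 0% = vehicle and 100% = reference compound; higher means more ethidium bromide displaced from hairpin DNA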
RAD52 inh = RAD52 (human) annealing inhibition; P43351; recombinant RAD52 DNA annealing, FRET fluorescence; inhibition, % at 18.7 µM; 0.46% of 360,000 active; AID 651710;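 active = every replicate showing at least 50% inhibition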
PREPL inhibitor = human PREPL enzyme inhibition; recombinant PREPL, fluorescence polarization activity-based probe; 0.68% of 320,000 active; inhibition, % at 5.96 µM; Q4J6C6; in the data active = inhibition above about 43%;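 also: 0% = enzyme with DMSO and 100% = wells lacking enzyme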
Target sequence (Q4J6C6 whole entry, looked up): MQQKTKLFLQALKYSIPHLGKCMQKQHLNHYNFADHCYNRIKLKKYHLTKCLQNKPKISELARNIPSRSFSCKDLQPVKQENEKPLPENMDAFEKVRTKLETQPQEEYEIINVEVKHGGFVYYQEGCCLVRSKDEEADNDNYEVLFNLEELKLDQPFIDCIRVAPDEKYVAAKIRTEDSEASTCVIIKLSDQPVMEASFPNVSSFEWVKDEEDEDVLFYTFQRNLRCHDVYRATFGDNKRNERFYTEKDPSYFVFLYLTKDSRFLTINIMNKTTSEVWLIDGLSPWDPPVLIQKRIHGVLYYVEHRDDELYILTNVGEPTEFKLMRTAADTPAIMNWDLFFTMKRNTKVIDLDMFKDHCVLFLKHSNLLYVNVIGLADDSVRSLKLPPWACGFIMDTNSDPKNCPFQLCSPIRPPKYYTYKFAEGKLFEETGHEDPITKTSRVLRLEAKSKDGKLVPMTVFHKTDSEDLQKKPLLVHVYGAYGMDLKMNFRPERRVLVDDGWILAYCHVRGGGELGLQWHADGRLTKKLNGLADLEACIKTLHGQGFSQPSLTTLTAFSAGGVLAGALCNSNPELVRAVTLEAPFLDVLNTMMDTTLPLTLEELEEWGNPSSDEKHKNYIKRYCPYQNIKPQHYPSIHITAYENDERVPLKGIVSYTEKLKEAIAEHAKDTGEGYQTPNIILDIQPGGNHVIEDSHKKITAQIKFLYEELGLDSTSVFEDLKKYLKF
UBC13 polyUb = human UBC13 polyubiquitination inhibition; P61088; UBC13 polyubiquitin chain formation, TR-FRET; inhibition, % at 20 µM; 0.47% of 330,000 active; in the data active = inhibition above about 45%, passing the limit was not always enough
RAD52 DNA ctr = counter-screen for RAD52 inhibitors: DNA binding compounds. shares compounds with RAD52 inh. Salmon sperm DNA/acridine orange FP displacement. AC50, µM. 8% of 1,000 active. AID 652128;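 active = fitted half-maximal concentration for signal loss at or below twice the highest dose tested, in every separate run, actives reach about 64 µM in these data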
The depositor's hits bear a star; i = inactive; u = inconclusive; x = no result shown.

SMILES	MIN6 prolif	RAD54 inh	DNA FID counter	RAD52 inh	PREPL inhibitor	UBC13 polyUb	RAD52 DNA ctr
COc1cc2ccccc2cc1C(=O)N(CCN(C)C)c1nc2ccc(Br)cc2s1	-7.8	6.8	34.3	50.8*	-19.3	12.9	i
C[C@]12CC[C@H](O)CC1=CCC1C2CC[C@@]2(C)C1CC[C@@H]2NC(=O)[C@@H](N)Cc1cnc[nH]1 (stereo not given in full)	x	-8.7	x	79.9*	x	x	i
Cc1noc(C)c1NC(=O)N(C)C[C@H]1Oc2ccc(NC(=O)NC3CCCCC3)cc2C(=O)N([C@@H](C)CO)C[C@H]1C	x	-6.3	x	-0.3	x	x	x
CN(C)CCCN(C(=O)c1ccco1)c1nc2ccc(Br)cc2s1	-3.5	x	15.0	57.1*	-71.5	7.5	i
Cc1nc2cc(Oc3nc(NCCN(C)C)nc4ccsc34)ccc2s1	x	22.6	x	78.0*	x	x	i
COc1cc2c[n+](C)c3c4ccccc4ccc3c2cc1OC	x	x	x	104.4*	x	x	u
CN(C)CCCNc1ccc(-c2n[nH]c(=O)c3ccccc23)cc1[N+](=O)[O-]	-3.9	27.7	10.0	66.4*	39.0	-58.4	i
Cc1sc2cc3c(c(C(=O)c4ccccc4)[n+]2c1C)-c1cccc2cccc-3c12	x	x	20.2	102.8*	25.1	x	61.1µM*
CN(C)c1ccc2nc3ccc(=[N+](C)C)cc-3sc2c1	-6.0	x	74.0*	94.9*	20.7	i	6.79µM*
Cc1ccc(-c2cc(C(=O)NCCCN3CCOCC3)c3ccccc3n2)cc1	2.8	2.8	x	-1.3	-10.0	11.7	x
CS(=O)(=O)Nc1ccc2c(c1)[C@H]1C[C@@H](CC(=O)NCc3ccc(Oc4ccccc4)cc3)O[C@H](CO)[C@H]1O2	x	-12.1	x	6.6	x	x	x
CCN(Cc1ccncc1)Cc1ccc(OC)cc1OC	-1.3	-0.3	9.1	99.0*	11.8	-3.7	i
O=C(N[C@H]1CC[C@@H](CCNS(=O)(=O)c2ccc(F)cc2)O[C@H]1CO)C1CCCC1	x	7.1	x	-3.4	x	x	x
CN(C)CCNC(=O)c1cccc(-c2cnc3c(NC=O)cc(/C=C/c4ccccc4)cn23)c1	x	17.7	x	79.7*	x	x	i
Cc1ccccc1-c1cnc2c(c1)C(=O)N([C@@H](C)CO)C[C@@H](C)[C@H](CN(C)C(=O)c1cccnc1)O2	x	5.3	x	-4.7	x	x	x
CC1(C)Cc2c(c(N3CCCC3)nc3sc4c(N5CCN(CCO)CC5)ncnc4c23)CO1	-4.6	25.1	6.9	57.8*	47.5*	24.5	i
CC(C)CC#Cc1cnc2c(c1)C(=O)N([C@@H](C)CO)C[C@@H](C)[C@@H](CN(C)C(=O)CN1CCOCC1)O2	x	-4.7	x	-0.4	x	x	x
COc1ccc(S(=O)(=O)N[C@@H]2C=C[C@H](CC(=O)N3CCC(Cc4ccccc4)CC3)O[C@@H]2CO)cc1	x	5.9	x	-7.1	x	x	x
Nc1[nH]n(-c2ccccc2)c(=O)c1N=Nc1ccc2c(c1)OCCO2	-4.8	7.2	5.5	-4.9	26.9	-193.6	x
COc1ccc(OC)c(/C=N/NC(=O)c2cc[n+](CC(=O)c3ccccc3)cc2)c1	1.5	9.2	-1.0	56.6*	32.7	-10.1	i
CCC(=O)N1C[C@@H](C)[C@@H](OC)CN(C)C(=O)c2cc(NC(=O)Nc3ccccc3)ccc2OC[C@@H]1C	x	-10.3	x	21.3	x	x	x
Cc1ccc2c(c1)cc(CN(CCc1ccccc1)C(=O)N1CCOCC1)c1nnnn12	-0.7	2.8	-39.2	x	-20.1	3.4	x
CN(C)CC/C=C1\c2cc(Cl)ccc2Sc2cc(F)c(F)cc21	-4.1	x	x	62.0*	-9.6	25.6	i
CC1CN(Cc2ccccc2)C(=O)N(c2ccccc2)C1=O (stereo not given)	x	x	x	-14.2	x	x	x
COc1ccc2c(c1)c[n+](C)c1c3cc(OC)c(OC)cc3ccc21	x	x	x	108.9*	x	x	36.2µM*
SMILES	MIN6 prolif	RAD54 inh	DNA FID counter	RAD52 inh	PREPL inhibitor	UBC13 polyUb	RAD52 DNA ctr
COc1ccc(CN2C=C3C(=O)C(C)(OC(=O)CCc4ccccc4)C(=O)C=C3C=C2c2ccc(C#N)cc2)cc1 (stereo not given)	-4.9	-4.6	x	-6.0	33.0	-43.3	x
CCCC(=O)N/C(N)=N/c1nc(C)c2cc(C)ccc2n1	1.9	4.1	-6.6	2.3	-0.7	5.7	x
CCCNC(=O)N1CC2(C1)CN(Cc1ccccc1)[C@@H](CO)c1[nH]c3cc(OC)ccc3c12	x	x	x	-33.5	x	x	x
O=C(CCl)NCCN1C(=O)S/C(=C\c2cccnc2)C1=O	-4.0	x	-2.5	89.9*	5.5	-9.2	i
Cc1cc(C)c2nc3nc(C)c(C)cc3c(N)c2c1	-4.8	x	19.0	91.1*	x	-6.7	61.8µM*
CCSc1ccc(-c2cc(NC=O)c3ncc(-c4cccc(C(=O)NCCN(C)C)c4)n3c2)cc1	x	9.8	x	65.8*	x	x	i
COCC(=O)Nc1ccc2c(c1)OC[C@H](C)N(C(=O)c1cccnc1)C[C@@H](C)[C@@H](OC)CN(C)C2=O	x	-0.8	x	-9.4	x	x	x
N#C/C(=C\c1ccncc1)c1nc2ccccc2[nH]1	0.3	x	0.9	-28.4	x	-6.6	x
Cc1cc2cc(CNC(=O)NC3CCCCC3)ccc2n1C	-5.8	10.7	-17.2	66.3*	6.3	6.6	i
COc1cc(N)c(Cl)cc1C(=O)OCC(=O)NCC1CCCO1 (stereo not given)	0.9	3.6	x	-5.1	-1.9	17.9	x
Fc1ccccc1CN1[C@@H]2CNC[C@H]1C2c1ccc(-c2ccncc2)cc1 (stereo not given in full)	x	x	x	7.1	x	x	x
O=C(C[C@@H]1CC[C@@H]2[C@H](COC[C@@H](O)CN2C(=O)Nc2ccc(Cl)cc2)O1)NCCc1ccncc1	x	2.0	x	-18.0	x	x	x
C[C@@H]1CN([C@H](C)CO)S(=O)(=O)c2ccc(/C=C/c3ccccc3)cc2O[C@H]1CN(C)C	x	13.2	x	44.1	x	x	x
Oc1c(CN2CCCCC2)ccc2cccnc12	x	4.1	x	63.0*	x	x	i
O=C(NC[C@@H]1CC[C@@H]2[C@@H](CN2C(=O)C2CCOCC2)O1)c1cccnc1	x	x	x	-5.6	x	x	x
CC(C)N1CCc2c(sc(NC(=O)c3cc4cc([N+](=O)[O-])ccc4s3)c2C(N)=O)C1	-6.9	23.4	5.4	56.5*	x	7.2	i
CN1CCN(c2ccc(Nc3ccnc4cc(Cl)ccc34)cc2)CC1	-5.6	52.7*	82.9*	87.8*	19.3	19.9	i
COc1ccccc1-c1ccc([C@H]2[C@@H](CO)N(C(=O)C3CCCC3)[C@H]2C#N)cc1	x	x	x	-18.7	x	x	x
COc1ccccc1N(CC(O)CN1CCCC1)S(=O)(=O)c1ccccc1 (stereo not given)	0.0	10.5	0.4	-77.3	-29.1	7.7	x
CC(=O)Nc1cccc(Oc2nc(NCCN(C)C)nc3ccsc23)c1	x	11.2	x	89.5*	x	x	i
O=C(O)CCN1C(=O)/C(=C\c2cccc(OCC(=O)Nc3ccc(Cl)cc3)c2)SC1=S	-4.2	5.2	-15.3	-25.9	16.8	-24.4	x
Cc1ccc(S(=O)(=O)CC(=O)N2CCOCC2)cc1	-2.9	x	-1.8	-21.0	10.1	-7.1	x
CCCCCCCOC(=O)C[N+](C)(C)CCOC1CC2CCC1(C)C2(C)C (stereo not given)	x	x	21.3	85.4*	x	x	i
